Measured values published in PubChem BioAssay AID1159580 (chemical genetic matrix, 2015).
Hit rate of the full screen: of about 5,500 compounds, about 2,000 (36%) were called active. Not shown: some 18% with an inconclusive outcome. Cut-off read from the data, not from the text of the source: active = normalized growth mostly below about 0.91 (no sharp cut-off); inconclusive = no clear call, values can overlap the other calls; inactive = mostly above about 0.92. The list shows a part of the results.

Experiment: chemical genetic growth profiling, strain panel (AID 1159580);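 note: tested at 20 µM; growth read once vehicle control cultures reached saturation at 30 °C; 1 = growth at the plate median or of vehicle wells; lower values mean less growth of the strain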
Settings: S. cerevisiae deletion strains, growth OD

Measured: normalized growth

COc1ccccc1-c1coc2cc(O)ccc2c1=O
inactive: locus YBR021W, strain FUR4, hits give low values 0.987 | locus YBR229C, strain ROT2, hits give low values 1.01 | locus YCL029C, strain bik1, hits give low values 1 | locus YDL035C, strain GPR1, hits give low values 0.983 | locus YDL074C, strain BRE1, hits give low values 1.02 | locus YDL101C, strain DUN1, hits give low values 0.995 | locus YDL134C, strain PPH21, hits give low values 0.963 | locus YDL185W, strain tfp1, hits give low values 0.999 | locus YDL192W, strain arf1, hits give low values 1 | locus YDR101C, strain arx1, hits give low values 0.996 | locus YDR162C, strain NBP2, hits give low values 0.986 | locus YDR318W, strain mcm21, hits give low values 1.01 | locus YDR388W, hits give low values 1.03 | locus YDR502C, strain sam2, hits give low values 1.02 | locus YEL061C, strain CIN8, hits give low values 1.02 | locus YER110C, hits give low values 1.02 | locus YER155C, strain BEM2, hits give low values 1.02 | locus YER167W, strain BCK2, hits give low values 1.03 | locus YGL078C, strain dbp3, hits give low values 1 | locus YGL086W, strain mad1, hits give low values 1.01 | locus YGL248W, strain PDE1, hits give low values 1.01 | locus YGR078C, strain PAC10, hits give low values 0.995 | locus YGR135W, strain pre9, hits give low values 0.999 | locus YGR252W, strain gcn5, hits give low values 0.88 | locus YHR030C, strain SLT2, hits give low values 1.02 | locus YHR079C, strain IRE1 (second series), hits give low values 1.02 | locus YHR094C, strain hxt1, hits give low values 1.02 | locus YHR129C, strain ARP1, hits give low values 1.03 | locus YHR200W, strain rpn10, hits give low values 1.03 | locus YIL066C, strain RNR3, hits give low values 1.01 | locus YIL073C, strain SPO22, hits give low values 1.05 | locus YIL125W, strain kgd1, hits give low values 1.02 | locus YIR030C, strain dcg1, hits give low values 1.01 | locus YJL095W, strain BCK1, hits give low values 1.04 | locus YJL134W, strain LCB3, hits give low values 1.02 | locus YJL168C, strain set2, hits give low values 1.02 | locus YJL187C, strain SWE1 (second series), hits give low values 0.998 | locus YJR043C, strain POL32, hits give low values 0.971 | locus YKL009W, strain mrt4, hits give low values 0.993 | locus YKL068W, hits give low values 1 | locus YKL085W, strain MDH1 (second series), hits give low values 1 | locus YKL085W, strain MDH1, hits give low values 1 | locus YKL190W, strain CNB1, hits give low values 1.02 | locus YKR001C, strain vps1, hits give low values 0.979 | locus YLR039C, strain RIC1, hits give low values 1.03 | locus YLR058C, strain SHM2, hits give low values 1.01 | locus YLR102C, strain apc9, hits give low values 1.01 | locus YLR262C, strain YPT6, hits give low values 0.991 | locus YLR268W, strain sec22, hits give low values 0.997 | locus YLR330W, strain CHS5, hits give low values 1.03 | locus YLR342W, strain FKS1 (second series), hits give low values 0.992 | locus YLR371W, strain rom2, hits give low values 1.02 | locus YLR418C, strain cdc73, hits give low values 0.969 | locus YML016C, strain PPZ1, hits give low values 1.04 | locus YML032C, strain rad52, hits give low values 1.02 | locus YML124C, strain tub3, hits give low values 1.01 | locus YMR078C, strain ctf18, hits give low values 1.01 | locus YMR223W, strain ubp8, hits give low values 0.999 | locus YMR263W, strain SAP30, hits give low values 1 | locus YMR307W, strain GAS1, hits give low values 0.909 | locus YNL067W, strain RPL9B, hits give low values 0.987 | locus YNL233W, strain BNI4, hits give low values 1.02 | locus YNL250W, strain rad50, hits give low values 1.02 | locus YNL271C, strain bni1, hits give low values 1.02 | locus YNL298W, strain CLA4, hits give low values 1 | locus YNL307C, strain MCK1, hits give low values 1.02 | locus YNR052C, strain pop2, hits give low values 1.01 | locus YOL006C, strain TOP1, hits give low values 1.08 | locus YOL012C, strain htz1 1.12 | locus YOL147C, strain pex11, hits give low values 1.01 | locus YOR061W, strain CKA2, hits give low values 1.01 | locus YOR069W, strain VPS5, hits give low values 1.02 | locus YOR136W, strain idh2, hits give low values 1.03 | locus YOR144C, strain elg1, hits give low values 0.999 | locus YOR184W, strain ser1, hits give low values 0.981 | locus YOR316C, strain cot1, hits give low values 1.03 | locus YPL055C, strain LGE1, hits give low values 1 | locus YPL241C, strain CIN2, hits give low values 0.996 | locus YPR119W, strain clb2, hits give low values 1 | locus YPR141C, strain kar3, hits give low values 1.01 | locus YPR163C, strain tif3, hits give low values 1.02 | locus YPR167C, strain met16, hits give low values 1.01 | strain wtn01, hits give low values 0.986
